The structures appear in SMILES notation. About 79,000 compounds went through this panel and 15% of them were active in at least one assay; those are over-represented in the sample as a whole. Active and inactive are the calls of the source. Rule as the data show it: active = growth inhibition above about 70%; inactive = the rest.

This experiment is described as follows: NCI Yeast Anticancer Drug Screen. Data for the mlh1 rad18 strain (AID 175). The note with it: S. cerevisiae mlh1 rad18 strain growth inhibition; at 50.0 µM; hits give high values. The gist of the method: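 Inhibition values reflect reduced growth of mutant yeast versus vehicle-treated controls following compound exposure; the mutations affect DNA damage repair.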
With `CCCCCCCCCC1OCC(C)O1` (stereo not drawn), the growth inhibition is 61.2% (inactive).

For `O=[N+]([O-])c1ccc2c(c1)/C(=C/c1ccc(O)cc1)c1ccccc1-2`, the growth inhibition is 88.8% (active).

Regarding `COc1cc2c(cc1OC(C)=O)C(=O)C(Br)(Br)CCC2`, the growth inhibition was 98.5% (active).

Regarding `COC(=O)c1cc2c(oc1=O)-c1ccccc1N(C=O)C2`, the growth inhibition is 2.1% (inactive).

`CC(=O)Nc1ccc(S(=O)(=O)/N=C2\C=CC(=O)c3ccccc32)cc1`: the growth inhibition is 80% (active).

As for `C/C(=N/NC(=S)N(C)C)c1ccccc1O`, the growth inhibition is 16.7% (inactive).

For the molecule `CC(CN(C)C)C(=O)/C=C/c1c(Cl)cccc1Cl` (stereo not drawn), the growth inhibition was 96.5% (active).

For `N#CC(O)C(Br)(Br)Br` (stereo not drawn), the growth inhibition is 86% (active).

Turning to `C=Cc1cc(N=Nc2ccc([N+](=O)[O-])cc2)ccc1N(C)C`, the growth inhibition is 47.7% (inactive).

In the case of `Cc1cccnc1NC(=S)Nc1ccccc1Cl`, the growth inhibition is 89.5% (active).

Take `O=C1C=CC(=O)c2c(O)c(N3CCC[C@@H]3CO)c(Cl)c(O)c21`: the growth inhibition is 4.25% (inactive).

Consider `Cc1cc(C(=O)O)c(C)c2c1sc1ccccc12`, for which the growth inhibition is 81.2% (active).

With `COc1cccc2c1OC(c1ccc(Cl)cc1)C([N+](=O)[O-])=C2` (stereo not drawn), the growth inhibition is 84% (active).

On to `CC1=C(C(=O)Nc2cccc(Cl)c2)C(c2ccccc2F)C(C(=O)Nc2cccc(Cl)c2)=C(C)N1`, for which the growth inhibition was 87.7% (active).

As to `Cc1ccc(C2C(O)=C(c3ccccc3)Sc3ccc(C)cc32)cc1` (stereo not drawn), the growth inhibition is 31.4% (inactive).

With `CC(=O)Oc1ccc(C)c(C(C)C(Cl)(Cl)Cl)c1` (stereo not drawn), the growth inhibition was 81.2% (active).

In the case of `CCCC(=O)Oc1ccc(-c2ccc(Br)cc2)cc1`, the growth inhibition was 95.8% (active).

With `CCCCC#CCOC(=O)c1cc([N+](=O)[O-])cc([N+](=O)[O-])c1`, the growth inhibition is 98.8% (active).

The values above are taken from PubChem BioAssay (NCI).
